Measurements taken from the OligoGym collection.
Note: reference of the scale not given here.

What follows are sequences tested against ZMAT5 (assay: pooled miR-30 sensor sort-seq; sequence = guide strand). Conditions: shRNA.
ATGTCGTACCAGACCTTCTTGG showed a sensor-assay potency score (higher = more potent) of -1.05.
ATCTCGGAACATGTCGTACCAG showed a sensor-assay potency score (higher = more potent) of -1.24.
In the case of TTGGAGCCAAAGTCGCACTGGC, the sensor-assay potency score (higher = more potent) is reported as -0.262.
Work on TGTCGTACCAGACCTTCTTGGC yielded a sensor-assay potency score (higher = more potent) of -0.415.
Work on TCTGACATGTGGGAAAATCTGC yielded a sensor-assay potency score (higher = more potent) of -0.533.
Sequence AAAATCTGCAGTTGGAGCCAAA has a sensor-assay potency score (higher = more potent) of -1.1.
TCTCGCTCTGACATGTGGGAAA showed a sensor-assay potency score (higher = more potent) of -1.37.
Sequence TACTGGAAGACAGTGGTTCTGA has a sensor-assay potency score (higher = more potent) of 0.107.
For TACCAGACCTTCTTGGCCTTGA, the sensor-assay potency score (higher = more potent) was 0.178.
TTGTTCTGCTCATCCAGCAAGA showed a sensor-assay potency score (higher = more potent) of -0.992.

Each sequence was assayed against ZMYM3 in the same assay as above. Conditions: shRNA.
Sequence TTGACCACAGATCCCATCCTGC has a sensor-assay potency score (higher = more potent) of -0.277.
For TAGAACTTGACAGGGCAGCGGA, the sensor-assay potency score (higher = more potent) was -0.668.
TTGTTCAGTAGACACATCCTCA gave a sensor-assay potency score (higher = more potent) of 0.00931.
For AAACAGGTCACAGTCTTCCAGG, the sensor-assay potency score (higher = more potent) was -1.1.
Work on TTGGACTTCATCTCCACCTTGC yielded a sensor-assay potency score (higher = more potent) of 0.519.
Work on TTACACAGGGTCTTGCACCAGA yielded a sensor-assay potency score (higher = more potent) of 0.022.
Sequence TTGAGCTCAGCAGCTGAGCAGG has a sensor-assay potency score (higher = more potent) of -1.2.
Sequence TACACTGGGATTAATGTCCAGA has a sensor-assay potency score (higher = more potent) of -0.579.
Work on TTCTGTTTGACTTCCTTTGGAC yielded a sensor-assay potency score (higher = more potent) of 0.00295.
In the case of TTGTCTGTGCTCTCCAAGGTAG, the sensor-assay potency score (higher = more potent) is reported as -0.839.
TTTGTGACACACTTGAGCGTAG gave a sensor-assay potency score (higher = more potent) of 0.22.
For TTGTACAGCAGCACACAGCCTT, the sensor-assay potency score (higher = more potent) was -0.282.

Each sequence was assayed against ZNF100 in the same assay as above. Conditions: shRNA.
For TATTTGTACAATATTTCTCAAG, the sensor-assay potency score (higher = more potent) was -1.35.
TTCAAAATAAGACTGCACCAGA gave a sensor-assay potency score (higher = more potent) of 0.0757.
For TAATTTGTTATCATGTTCTTTG, the sensor-assay potency score (higher = more potent) was -0.537.
TTAATTTGTTATCATGTTCTTT showed a sensor-assay potency score (higher = more potent) of -0.0243.
With TTTGTTATCATGTTCTTTGTGC the sensor-assay potency score (higher = more potent) was 0.633.
TTTCTAGTATGTCTTATCTTAT was tested, and the sensor-assay potency score (higher = more potent) was -1.12.
Work on TTAGTGAGGGCTGAGGACCAGT yielded a sensor-assay potency score (higher = more potent) of -0.895.
TTTGTAACTGTAAATTGTCATG gave a sensor-assay potency score (higher = more potent) of -1.22.
Sequence TTTCCTATACAAACCCTGCTGA has a sensor-assay potency score (higher = more potent) of -0.0321.
Sequence TTGAATTTGAAAATGTATGAAA has a sensor-assay potency score (higher = more potent) of -0.873.
TTCTCCAGTATAACTTACCTTA showed a sensor-assay potency score (higher = more potent) of -0.393.

The sequences below were run against ZNF135 in the same assay as above. Conditions: shRNA.
In the case of TAGAACTGACAGTTTGACTTTG, the sensor-assay potency score (higher = more potent) is reported as -0.0496.
With TCAAACGTCACTTGCTCCGGGT the sensor-assay potency score (higher = more potent) was -0.579.
Work on TATTTCTTCAGAGATGCCTTGC yielded a sensor-assay potency score (higher = more potent) of 0.235.
In the case of TTAAGCATTCGTGACATTCATA, the sensor-assay potency score (higher = more potent) is reported as -1.02.
Work on TAACATAGCACTAATGGGCGTT yielded a sensor-assay potency score (higher = more potent) of 0.0821.
TTGCTTTAGAACTGACAGTTTG showed a sensor-assay potency score (higher = more potent) of -1.45.
TGTTCGATAAGTGCTGAGCTGT was tested, and the sensor-assay potency score (higher = more potent) was -0.66.
